Here are results for 38 compounds from PubChem BioAssay (EPA / NIEHS).

Where “and” joins values, the source holds several entries; their conditions need not be identical. Equal entries are not always repeated. Where a structure was tested more than once in an assay, its records may differ in their call. Calls of active or inactive are those of the source. Rule for the calls: active = hit-call score of the fitted dose curve at least 0.9, where 1 is the maximum; inactive = score below 0.9.

The test can be described thus: BSK_3C_VCAM1: BioMAP Diversity Plus: 3C Assay for Vascular cell adhesion molecule 1 (VCAM1) Biomarker Activity (AID 2282999). As to conditions: BioMAP 3C HUVEC, VCAM1 ELISA, cytokine-stimulated; actives raise or lower the signal. As to the method:
BSK_3C is a cell-based, multiplexed-readout assay that uses umbilical vein endothelium, a human vascular primary cell, with measurements taken at 24 hours after chemical dosing in a 96-well plate.BSK_3C_VCAM1 is an assay component measured in the BSK_3C assay. It measures VCAM-1 antibody related to regulation of gene expression using ELISA technology.Data from the assay component BSK_3C_VCAM1 was analyzed into 1 assay endpoint. This assay endpoint, BSK_3C_VCAM1, was analyzed with bidirectional fitting relative to DMSO as the negative control and baseline of activity. Using a type of binding reporter, gain or loss-of-signal activity can be used to understand changes in the signaling as they relate to the gene VCAM1. Furthermore, this assay endpoint can be referred to as a primary readout, because this assay has produced multiple assay endpoints where this one serves a signaling function. To generalize the intended target to other relatable targets, this assay endpoint is annotated to the cell adhesion molecules intended target family, where the subfamily is Immunoglobulin CAM.
The levels of cell surface (or secreted, indicated by the prefix "s") biomarker endpoints were measured by ELISA. Overt cytotoxicity to cells in confluent adherent cultures (all systems other than the BT system) was assessed by measuring total protein levels using sulforhodamine B (SRB) staining in parallel cultures at the time of biomarker measurements, indicated as SRB endpoints. For proliferation assays for adherent cell types, individual cell types are cultured at sub-confluence and relative cell numbers quantified by SRB staining at time points optimized for each system (48 h: 3C and CASM3C systems; 72 h: BT and HDF3CGF systems; 96 h: SAg system). SRB was performed by staining cells with 0.1% SRB after fixation with 10% TCA and reading wells at 560 nm.Viability and proliferation of PBMC (T cells) was quantified by Alamar Blue reduction for the SAg and BT systems. For PBMC viability (referred to as PBMC Cytotoxicity within the assay endpoint names), cells were plated (75,000/well in a 96-well plate) and then chemical samples added for 1 h before addition of activators, SEB and TSST-1 (20 ng/mL final concentration each). Cells were incubated for 90 h. Then, Alamar Blue (20 uL/well) (Invitrogen, Cat DAL1100) was added for 6 h, and the plates were read with a fluorescence microplate reader at 546/580 nm (excitation/emission). For PBMC proliferation, cells were plated and activated as above but incubated for only 16 h prior to addition of Alamar Blue. Plates were read after 6 h.
In general terms: ELISA stands for enzyme-linked immunosorbent assay.
Regarding `CC#Cc1cc(C)nc(Nc2ccccc2)n1`, the result was inactive.
On to `CC(c1ccc(O)cc1)(c1ccc(O)cc1)c1ccc(O)cc1`, for which the half-maximal activity concentration (AC50) is 29.8 µM (active).
Take `Cc1cccc([N+](=O)[O-])c1`: the result was inactive.
Regarding `Cc1cc(O)ccc1Cl`, the result was inactive.
On the same count and under the same terms, the result for `Cc1cc(-c2ccc(N)c(C)c2)ccc1N` reads “inactive”.
On the same count and under the same terms, the result for `Cc1cccc(C)c1N` reads “inactive”; that for `ClC1=C(Cl)[C@]2(Cl)[C@@H]3[C@@H](Cl)[C@H]4O[C@H]4[C@@H]3C1(Cl)C2(Cl)Cl`, “inactive”.
The same measure, in the same setting: the result for `CCC(C)(c1ccc(O)cc1)c1ccc(O)cc1` reads “inactive”.
Turning to `CCCCCCOC(=O)c1ccccc1C(=O)OCCCCCC`, the outcome was inactive.
Still for that read-out and setting: to `COS(=O)(=O)OC` belongs “inactive”; to `C1CC2OC2CC1C1CO1` (stereo not given), “inactive”.
Regarding `Clc1ccc(C(c2ccccc2Cl)C(Cl)(Cl)Cl)cc1` (stereo not given), the AC50 was 21 µM (active).
For the compound `C[C@]12CCC(=O)C=C1CC[C@@H]1[C@@H]2CC[C@@]2(C)[C@H]1CC[C@]2(C)O`, the result was inactive.
On the same count and under the same terms, the result for `Cc1cc2c3c(c1)C(c1ccccc1)=N[C@@H](NC(=O)c1ccncc1)C(=O)N3CC2` reads “inactive”.
On to `CC(C)(O)C(=O)Nc1ccc([N+](=O)[O-])c(C(F)(F)F)c1`, for which the result was inactive.
The same measure, in the same setting: to `CCNc1nc(NC(C)C)nc(SC)n1` belongs “inactive”; to `Nc1ccc(-c2ccc(N)cc2)cc1`, “inactive”.
As for `CCC(C)c1cc([N+](=O)[O-])cc([N+](=O)[O-])c1O` (stereo not given), the AC50 is 8.86 µM (active).
As for `CC(C)C(=O)OCC(C)(C)C(OC(=O)C(C)C)C(C)C` (stereo not given), the result was inactive.
For the compound `O=C(O)C(F)(F)C(F)(F)C(F)(F)C(F)(F)C(F)(F)C(F)(F)C(F)(F)C(F)(F)C(F)(F)F`, the AC50 is 56.8 µM (active) and 53.1 µM (active); the result was inactive.
In the case of `CCCN(CCC)N=O`, the result was inactive.
Same read-out and setting: the result for `CN(C)CCO` reads “inactive”; that for `CCC(C)(CC)c1cc(NC(=O)c2c(OC)cccc2OC)on1`, “inactive”; that for `Cc1ccccc1O`, “inactive”.
On to `C[C@]12CCC(=O)C=C1CC[C@@H]1[C@@H]2CC[C@]2(C)C(=O)CC[C@@H]12`, for which the result was inactive.
Still for that read-out and setting: the result for `ClC1=C(Cl)[C@]2(Cl)[C@@H]3[C@H]4C[C@H]([C@@H]5O[C@H]45)[C@@H]3[C@@]1(Cl)C2(Cl)Cl` reads “inactive”; that for `O=C(NC(=O)c1cc(F)c(F)cc1Cl)Nc1cc(F)ccc1N1CCC(C(=O)O)CC1`, “inactive”.
In the case of `O=C(O)C(F)(F)C(F)(F)C(F)(F)C(F)(F)C(F)(F)F`, the result was inactive.
Same read-out and setting: to `Nn1cnnc1` belongs “inactive”.
As for `O=C(O)C(F)(F)C(F)(F)C(F)(F)C(F)(F)C(F)(F)C(F)(F)C(F)(F)C(F)(F)F`, the AC50 is 49.5 µM (active) and 30 µM (active); the result was inactive.
For `CN(C)c1nc(=O)n(C2CCCCC2)c(=O)n1C`, the outcome was inactive.
In the case of `NS(=O)(=O)C(F)(F)C(F)(F)C(F)(F)C(F)(F)C(F)(F)C(F)(F)C(F)(F)C(F)(F)F`, the AC50 was 35.2 µM (active) and 55 µM (active) and 55.3 µM (active).
Turning to `CC1=C2C[C@H]3[C@@H](CC=C4C[C@@H](O)CC[C@@]43C)[C@@H]2CC[C@]12O[C@@H]1C[C@H](C)CN[C@H]1[C@H]2C`, the result was inactive.
In the case of `C=CC(N)=O`, the result was inactive.
Same read-out and setting: the result for `c1ccc(-c2ccccc2)cc1` reads “inactive”; that for `Oc1ccc(Cl)cc1Cl`, “inactive”; that for `CCOP(=S)(OCC)SCSC(C)(C)C`, “inactive”.
Same read-out and setting: the result for `O=S(=O)(O)C(F)(F)C(F)(F)C(F)(F)C(F)(F)F` reads “inactive”.

In general, AC50 refers to the concentration giving half of the maximal activity seen.
